Source: PubChem (National Center for Advancing Translational Sciences (NCATS))
ATXN2 expr inh – ATXN2 expression inhibition; Potency, µM (titrated, usually from 57 µM), actives largely listed as inhibitors; actives 0.72% (n = 360,000); HEK-293 ATXN2-luciferase reporter, luminescence, 24 h; AID 1745845; also: nearly all actives have a fitted effect of over 55% in size
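qHTS (up to 57 uM final) was run with 24 h compound exposure of reporter cells at 37 °C. Each well was multiplexed: SteadyGlo luminescence measured ATXN2-luciferase expression after a fluorogenic Gly-Phe-AFC viability readout (25 uM final).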
HepG2 tox – HepG2 cytotoxicity, counter-screen for TGF-b inhibitors; Potency, µM (highest dose often 46.1 µM), hits mostly cytotoxic; HepG2 CAGA-GFP viability, ATP luminescence, 18 h; actives 0.76% (n = 410,000)
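CellTiter-Glo luminescence gave cytotoxicity after 18 hours at 37 degrees C. The cells were HepG2 CAGA-GFP in 1% FBS DMEM, stimulated with 500 pg/mL TGF-beta after compound addition. %Activity was normalised to no-cell wells (complete cell-killing) and DMSO (no toxicity), and curves were fitted and classified.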
TGFb SMAD3 inh – blocks TGF-b signaling; HepG2 CAGA-GFP TGF-b/SMAD3 reporter, GFP fluorescence, 18 h; TGF-beta stimulated, 500 pg/mL final; Potency, µM (titrated, usually from 46.1 µM), most hits filed as inhibitors; actives 1.2% (n = 410,000); AID 588855; also: nearly all actives have a fitted effect of over 65% in size
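First, reporter cells (HEPG2 CAGA-GFP) rested 2 h at 37 degrees C. Next, compounds were pinned in and TGF-beta added to 500 pg/mL final. After 18 h, GFP was imaged per cell and summed per well.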
IL-1B inflam inh – blocks inflammasome-driven IL-1 beta release | THP-1 LPS/ATP IL-1B secretion, AlphaLISA, 16 h; stronger effect = lower value | activity change, % at 57.5 µM | actives 4.7% (n = 360,000); in the data active = activity change below about -50%; inconclusive = mostly about -30% to -49%
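THP-1 cells pretreated 1 hr with compounds (up to 57.5 uM final), then stimulated with LPS (250 ng/mL final) plus ATP (1.25 mM final); secreted IL-1B measured by AlphaLISA after 16 hr, decreased signal indicating inhibition.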
ATXN viability – cell viability loss in ATXN counter-screen. actives 0.49% (n = 400,000). S2 cells (HEK-293 line with an ATXN2-luciferase reporter) viability, CellTiter-Fluor protease fluorescence, 24 h. Potency, µM (highest dose often 56.7 µM), usual class: cytotoxic; also: nearly all actives have a fitted effect of over 40% in size
Hits are given with their value; – = inactive; ? = inconclusive; · = not tested or not shown; [ ] = remark or other dose. Sampled rows, rich in hits. Any-hit rate of the full collection: about 5.7%. Unless noted, calls follow the shape of the dose curve; as a rule, active = well fitted curve in the direction sought with a large enough effect; inconclusive = small, poorly fitted or top-dose-only effect, or another doubt; inactive = no such curve, though single readings can be large; an effect the other way counts as inactive or inconclusive.

SMILES	ATXN2 expr inh	HepG2 tox	TGFb SMAD3 inh	IL-1B inflam inh	ATXN viability
C=CC[C@@H](CC(=O)N(CCO)Cc1ccccc1)C(=O)N[C@H](COC(=O)[C@@H](CC=C)CC(=O)OC(C)(C)C)c1ccccc1	?	–	?	-72	·
Fc1c(F)c(F)c(/C=N/NC(=S)Nc2cccnc2)c(F)c1F	?	–	–	-102	?
CC1CC=CC2C1C(=O)N(Cc1ccccc1)C2c1ccc2ccccc2c1Br (stereo unspecified)	·	–	?	·	·
CC(CC(=O)Nc1ccc(Cl)c([N+](=O)[O-])c1)c1ccccc1 (stereo unspecified)	–	–	?	-90.5	–
COc1ccc(OC)c(/C=C/c2nc3ccccc3[nH]c2=O)c1	–	–	–	–	–
O=C(c1cc(COc2cccc3cccnc23)on1)N1CCC[C@H]1CO	·	–	–	-64.0	–
CC(=O)N(C)c1ccc(C=C2C=Cc3ccccc32)cc1	–	–	–	-78.4	–
CCOC(=O)c1c(C)oc2nc(C)nc(NCc3cccc(Cl)c3)c12	–	–	–	·	–
CCOc1ccccc1C(=O)Nc1ccc2nc(N3CCN(c4ncccn4)CC3)cc(C)c2c1	14.1µM	–	–	?	?
COc1ccc(S(=O)(=O)NCCOc2ccccc2)cc1OC	–	–	?	–	–
CC1CCN(C(=O)c2ccc(-c3ccccc3Cl)o2)CC1	–	–	–	-100	–
CC(CCc1ccccc1)NC(=O)c1ccc(C(=O)NC(C)CCc2ccccc2)cc1 (stereo unspecified)	6.31µM	–	–	–	?
O=C(c1ccncc1)N1N=C(c2ccc(Br)cc2)CC1c1ccccc1O (stereo unspecified)	?	–	?	-63	–
O=S(=O)(Nc1ccc(C(O)(C(F)(F)F)C(F)(F)F)cc1)c1ccc(Cl)c2nonc12	17.8µM	20µM	?	-113.7	·
CC(C)(C)NC(=O)C(c1ccncc1)n1c(=O)c(-c2cc3ccccc3[nH]2)nc2ccccc21 (stereo unspecified)	·	·	·	-123	·
Cc1ccc(NS(=O)(=O)c2ccc(Cl)c(C(=O)Nc3ccccc3-c3nc4ccccc4[nH]3)c2)cc1C	?	–	11µM	–	?
Cc1ccc(NC(=O)Cn2ncn3c(cc4ccccc43)c2=O)cc1C	·	–	–	·	·
COc1cc(CNc2ccc3[nH]c(=O)[nH]c3c2)ccc1OCC(=O)NC(C)(C)C	–	–	–	–	–
COc1ccc(/C=C/C(=O)N2CCC(c3nc4ccccc4o3)CC2)cc1OC	·	–	–	·	·
Cc1ccc(S(=O)(=O)N(C)c2ccc(C(=O)N3CCN(Cc4ccc5c(c4)OCO5)CC3)cc2)cc1	?	–	?	-73	–
CCOC(=O)C1=C(Cn2cnc3ccccc32)NC(=O)NC1c1cc(C)ccc1C (stereo unspecified)	?	–	?	–	31.6µM
CCCCCCCCCCCCCCCC[n+]1ccc(/C=C/c2c[nH]c3ccccc23)c2ccccc21	·	–	?	·	·
COc1ccc(OC)c(-c2csc(NC(=O)CN3C(=O)C4CCCCC4C3=O)n2)c1 (stereo unspecified)	–	–	–	-56	–
CCOC(=O)C1CCN(C(=O)c2nn(-c3ccc(C)cc3)c(=O)n(C)c2=O)CC1	–	–	–	·	–
CCCCNC(=O)C(C#N)c1nc2ccccc2nc1N1CCN(Cc2ccc3c(c2)OCO3)CC1 (stereo unspecified)	–	–	–	–	–
SMILES	ATXN2 expr inh	HepG2 tox	TGFb SMAD3 inh	IL-1B inflam inh	ATXN viability
O=C(O)c1cccc(NC(=O)c2ccccc2)c1	–	–	–	–	–
CC(C)CNc1ncnc2oc(-c3ccco3)c(-c3ccco3)c12	·	–	?	·	·
CCOC(=O)c1c(C)oc2ccc(O)c(CN3CCCCC3)c12	–	–	–	-69.4	–
CC[n+]1c(/C=C/c2c[nH]c3ccccc23)ccc2cc(C)ccc21	?	–	–	-100	?
O=C1CSC2(C(=O)N(Cc3ccccc3F)c3ccccc32)N1c1cccc(C(F)(F)F)c1 (stereo unspecified)	?	–	11µM	·	–
CNCc1ccccc1Sc1ccc(O)c(O)c1	–	–	?	-125	–
O=c1cc(-c2ccccc2Cl)oc2ccc([N+](=O)[O-])c(O)c12	–	–	–	–	–
Cn1c(=O)oc2cc(S(=O)(=O)NC(Cc3ccccc3)C(=O)Nc3ccc(F)c(Cl)c3)ccc21 (stereo unspecified)	–	–	–	·	–
O=C(Nc1ccc(Cl)cc1)N1CCc2ccccc2C1	–	–	–	-74	–
COC(=O)C1=C(C)N(Cc2ccccc2)C(=S)N[C@H]1c1cccc(F)c1	–	–	?	–	?
CCCCCCCN(C(=O)CCl)c1ccccc1C	?	–	–	-106	?
CC1(C)Cc2c(sc3c2c(=N)n(Cc2ccco2)c(=O)n3CC(=O)Nc2ccccc2)CO1	–	–	–	-51	–
CC1CCC(NC(=O)c2ccc3c(c2)N(Cc2ccccc2F)C(=O)c2ccccc2S3)CC1 (stereo unspecified)	–	–	–	·	–
O=C(CCl)c1cc2c3c(c1)CC(=O)N3CCC2	–	–	–	-70.9	–
C#C[C@]1(O)CC[C@H]2[C@H]3CCc4cc(OC)ccc4[C@H]3CC[C@@]21C	–	·	·	·	·
CC(=O)Nc1nc(-c2ccc3c(c2)OCO3)cs1	–	–	–	-52.6	–
COc1ccccc1OCC(O)Cn1c(=N)n(CCN2CCCCC2)c2ccccc21 (stereo unspecified)	–	–	–	-53	?
CNc1ccc(C=C2c3ccccc3-c3ccccc32)cc1	·	–	?	·	·
Cc1cc2nc(-c3ccc(SCC(=O)Nc4nccs4)nc3)[nH]c2cc1C	–	–	–	–	–
C=CC[C@@H](CC(=O)NCCO)C(=O)N[C@@H](COC(=O)[C@@H](CC=C)CC(=O)OC(C)(C)C)Cc1ccccc1	–	–	–	–	–
Oc1ccc(N=Cc2ccc(O)c(O)c2)cc1	?	–	?	-55	?
O=C(Cn1c(=O)n(-c2ccc(Cl)cc2)c(=O)c2oc3ccccc3c21)Nc1ccccc1	·	–	–	·	·
O=C(NCCCN1CCN(c2cccc(Cl)c2)CC1)C1CCC(=O)N1Cc1ccccc1Cl (stereo unspecified)	?	–	?	-55	?
CCN(CC)C(=O)CSc1nc2c(sc(=S)n2CC)c(=O)n1-c1ccccc1	–	–	?	–	–
CCOC(=O)c1ccc(NC(=O)Cn2nc(C)c3nn(-c4ccc(Cl)cc4)c(C)c3c2=O)cc1	·	–	?	·	·
COc1cc(NC(=O)C2CCC(CNc3c(N4CCCCC4)c(=O)c3=O)CC2)cc(OC)c1 (stereo unspecified)	–	–	–	–	–
Cc1ccccc1OCC(=O)NCC(=O)OCC(=O)c1ccc(-c2ccccc2)cc1	·	–	–	·	·
CCn1cc(CN2CCCC(C(=O)Nc3cccc(-c4cc5ccccc5[nH]4)c3)C2)cn1 (stereo unspecified)	?	–	?	-81	–
O=C(CCCN1C(=O)/C(=C/c2ccccc2Cl)SC1=S)N1CCCC1	·	–	?	-66	?
CN1CCN(C(c2ccc(Cl)cc2)c2cc(Cl)c3cccnc3c2O)CC1 (stereo unspecified)	?	25.1µM	?	-64.2	?
